Source: PubChem BioAssay (NCATS)
Inconclusive results are not listed. The list shows a part of the results. Calls of active or inactive are those of the source. Unless noted, calls follow the shape of the dose curve; as a rule, active = well fitted curve in the direction sought with a large enough effect; inconclusive = small, poorly fitted or top-dose-only effect, or another doubt; inactive = no such curve, though single readings can be large; an effect the other way counts as inactive or inconclusive.

Assays:
[1] = target: Rap guanine nucleotide exchange factor 3 (Homo sapiens) (UniProt O95398); assay: Confirmatory qHTS for antagonist of cAMP-regulated guanine nucleotide exchange factor 3 (EPAC1) (AID 1645880); conditions: EPAC1 Rap1B-BODIPY-GDP exchange, fluorescence; activity, negative = inhibition: at 115 µM (top of the series); also: nearly all actives have a fitted effect of over 55% in size; also: potency is read from the fitted curve at half-maximal effect;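 as to activity, negative = inhibition: plate controls were DMSO only for no effect and full effect of the ATA control for full effect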
Procedure, shortened: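 Released BODIPY-GDP fluoresces less than Rap1-bound BODIPY-GDP; the signal is followed at 480/540 nm at 5-min intervals over 30 min, after 5 min at room temperature. Reactions contain 100 nM EPAC1, 250 nM RAP1B-BODIPY-GDP and 50 uM GDP; results are normalized to ATA and DMSO.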

[2] = target: Rap guanine nucleotide exchange factor 3 (Homo sapiens) (UniProt O95398); assay: Confirmatory qHTS for agonist of cAMP-regulated guanine nucleotide exchange factor 3 (EPAC1) (AID 1645881); also: nearly all actives have a fitted effect of over 75% in size; also: potency is read from the fitted curve at half-maximal effect;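 as to activation: EPAC1 catalysed release of BODIPY-GDP from Rap1B seen as fluorescence loss; 100% = effect of cAMP agonist control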
[3] = target: Rap guanine nucleotide exchange factor 4 (Homo sapiens) (UniProt Q8WZA2); assay: Confirmatory qHTS for agonist of cAMP-regulated guanine nucleotide exchange factor 4 (EPAC2) (AID 1645884);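 also: nucleotide exchange releases bodipy-GDP from Rap1 and this lowers its fluorescence; nearly all actives have a fitted effect of over 65% in size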; also: potency is read from the fitted curve at half-maximal effect
[4] = target: Rap guanine nucleotide exchange factor 4 (Homo sapiens) (UniProt Q8WZA2); assay: Confirmatory qHTS for antagonist of cAMP-regulated guanine nucleotide exchange factor 4 (EPAC2) (AID 1645885); also: nearly all actives have a fitted effect of over 25% in size; also: potency is read from the fitted curve at half-maximal effect
[5] = target: Rap guanine nucleotide exchange factor 3 (Homo sapiens) (UniProt O95398); assay: Counterscreen qHTS for antagonist of cAMP-regulated guanine nucleotide exchange factor 3 (EPAC1) (AID 1645888); also: % of control where 0% means no effect
Procedure, shortened: (§1)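 Rap1B-BODIPY-GDP 250 nM + GDP 50 uM; cpds 7-pt, final 9.74 nM–152 uM (activator mode) or from 7.32 nM upwards (inhibitor mode); RT; FI 480/540 nm at 5 and 30 min, then ± cAMP, reread.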

[6] = target: Rap guanine nucleotide exchange factor 3 (Homo sapiens) (UniProt O95398); assay: Counterscreen qHTS for agonist of cAMP-regulated guanine nucleotide exchange factor 3 (EPAC1) (AID 1645889); also: % of control where 0% means no effect; nearly all actives have a fitted effect of over 40% in size
Procedure, shortened: as §1

[7] = qHTS Assay for Inhibitors of Fructose-1,6-bisphosphate Aldolase from Giardia Lamblia: Mammalian cellular toxicity (AID 2786);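 also: compound exposure lasted 48 h before reading; % is scaled to controls: 0 for no effect and ±100 for the full control effect; nearly all actives have a fitted effect of over 60% in size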
Procedure, shortened: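 Mammalian cytotoxicity surrogate: Chinese hamster ovary cells exposed to compound for 48 h at 37 °C. Cellular ATP then measured with ATPlite reagent, 20 min incubation.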

[8] = target: Fructose-bisphosphate aldolase (Giardia intestinalis (strain ATCC 50803 / WB clone C6)) (UniProt A8B2U2); assay: qHTS Assay for Inhibitors of Fructose-1,6-bisphosphate Aldolase from Giardia Lamblia: Primary screen confirmation (AID 2787);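 also: aldolase product measured through coupled diaphorase step turning resazurin into fluorescent resorufin; % is scaled to controls: 0 for no effect and ±100 for the full control effect; nearly all actives have a fitted effect of over 45% in size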
Procedure, shortened: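 FBPA (40 nM in enzyme reagent, with 30 uM ZnCl2) was preincubated 10 min at RT with compound up to 57.5 uM final. Substrate plus coupled detection system was then added, and fluorescence (525/598 nm) was read after 20 min at RT.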

[9] = target: Fructose-bisphosphate aldolase A (Oryctolagus cuniculus) (UniProt P00883); assay: qHTS Assay for Inhibitors of Fructose-1,6-bisphosphate Aldolase from Giardia Lamblia: Rabbit FBPA Selectivity (AID 2794); also: % is scaled to controls: 0 for no effect and ±100 for the full control effect; nearly all actives have a fitted effect of over 60% in size
Procedure, shortened: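 To triage Class I aldolase inhibitors, rabbit FBPA activity is followed through a glyceraldehyde-3-phosphate-linked enzyme cascade feeding AmpLite Red. Compounds (up to 57.5 uM final) sit 10 min with coupling enzymes before substrate; fluorescence is read 20 min later.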

[10] = qHTS Assay for Inhibitors of Fructose-1,6-bisphosphate Aldolase from Giardia Lamblia: Coupling assay counterscreen confirmation (AID 2795); also: % is scaled to controls: 0 for no effect and ±100 for the full control effect; nearly all actives have a fitted effect of over 55% in size
Procedure, shortened: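 GAPDH-coupled counterassay lacking aldolase; compound range up to 57.5 uM final; 10 + 20 min RT incubations; AmpLite Red fluorescence, 525/598 nm.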

[11] = target: Lysosomal acid glucosylceramidase (Homo sapiens) (UniProt P04062); assay: Glucocerebrosidase-p2 (AID 348; in the data active = potency below about 10 µM; also: potency is read from the fitted curve at half-maximal effect); conditions: purified GBA, blue fluorogenic substrate, 40 min
Procedure, shortened: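 Normal human glucocerebrosidase (0.2 nM) with blue fluorogenic substrate (80 uM final) in citrate/phosphate pH 5.9 with 10mM sodium taurocholate, 0.01% tween-20; 40 min RT, NaOH/glycine stop; fluorescence Ex 365/Em 440; AC50 from a titration from 0.6 nM upwards.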

[12] = AP1 Signaling Pathway (AID 357; active = well fitted curve in either direction with a large enough effect, not every such curve was filed as active;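 also: ME-180 reporter cells stimulated with EGF at its EC50 level; % is scaled to controls: 0 for no effect and ±100 for the full control effect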); conditions: ME-180 (cervical carcinoma) AP-1-bla reporter, EGF-induced, beta-lactamase ratio, 5 h; at 7.69 µM (top of the series) unless noted
Procedure, shortened: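 Beta-lactamase reporter under AP-1 response element, ME-180 background. Stimulus: EC50 EGF. Compound exposure 5 h, 37 °C. Detection: CCF4, 2.5 h RT, 460/530 nm. Values: AC50 from titration.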

[13] = target: Cytochrome P450 1A2 (Homo sapiens) (UniProt P05177); assay: p450-cyp1a2 (AID 410; calls by dose curve; also: potency is read from the fitted curve at half-maximal effect)
Procedure, shortened: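 20nM CYP1A2, 100uM Luciferin-ME (=Km), 100mM KPO4; cpd 10 min RT; +NADPH regen, 60 min RT; stop/detect 20 min; luminescence. Normalized to furafylline 57 uM = full inhibition.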

[14] = Stat Signaling Pathway (AID 446; active = well fitted curve in either direction with a large enough effect, not every such curve was filed as active;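 also: ME-180 cervical cancer cells given 40 pM IL-6 alongside compound; SIE-controlled beta-lactamase reporter measured as 460/530 nm FRET emission ratio; % is scaled to controls: 0 for no effect and ±100 for the full control effect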)
Procedure, shortened: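 Overnight-plated ME-180 cells bearing a STAT Inducible Element beta-lactamase reporter; 5 h co-exposure to compound and 40 pM IL-6; values normalized to 300 pM IL-6 and 125 nM JAK inhibitor controls.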

[15] = target: Glucocorticoid receptor (Homo sapiens) (UniProt P04150); assay: GR-GFP Redistribution (AID 450;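 active = compounds whose dose series gives a full or clear partial fitted curve of increased nuclear translocation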; also: potency is read from the fitted curve at half-maximal effect); conditions: U2OS GR-GFP nuclear translocation, laser cytometry, 2 h
[16] = target: Glucocorticoid receptor (Homo sapiens) (UniProt P04150); assay: GR-EFC Redistribution (AID 451; calls by dose curve; also: potency is read from the fitted curve at half-maximal effect); conditions: CHO-K1 GR-EFC translocation, beta-gal luminescence, 2 h
Procedure, shortened: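 Translocation of GR-ED fusion to nuclear EA restores b-gal, read by luminescence after 1 h room-temperature detection. Engineered CHO-K1 biosensor cells, 1,000/well, exposed 2 h at 37 C to titrations up to 46 uM final.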

[17] = target: Mitogen-activated protein kinase 10 (Mus musculus) (UniProt Q61831); assay: JNK3 AlphaScreen Assay (AID 530; active = well fitted curve in either direction with a large enough effect, not every such curve was filed as active;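 also: kinase came from lysate of stimulated human HepG2 cells; signal reports phosphorylation of biotinylated GST-cJun 1-79 at Ser73 with 10 µM ATP; % is scaled to controls: 0 for no effect and ±100 for the full control effect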)
Procedure, shortened: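 Kinase buffer: 20 mM Tris-HCl pH 7.6, 10 mM MgCl2, 1 mM DTT, 0.1 mM Na3VO4, 0.01% Tween-20; ATP 10 uM. Substrate biotin-GST-cJun(1-79), enzyme from activated HepG2 lysates. Detection by Ser73 phospho-antibody AlphaScreen.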

[18] = target: 3',5'-cyclic-AMP phosphodiesterase 4B (Homo sapiens) (UniProt Q07343); assay: qHTS Assay for Inhibitors of PDE-IV (AID 607; active = well fitted activation curve with a large enough effect in the main read-out, with a control signal flat, not every such curve was filed as active; also: % of control where 0% means no effect)
Procedure, shortened: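 Live HEK293 cells with a modified cyclic nucleotide-gated (CNG) channel report intracellular cAMP via membrane-potential dye fluorescence (ex 535/em 590 nm). Endogenous PDE-IV was targeted. Compounds were tested at up to 22.9 uM final; RO 20-1724 100 uM served as control.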

[19] = target: Cytochrome P450 2D6 (Homo sapiens) (UniProt P10635); assay: qHTS Assay for Inhibitors and Substrates of Cytochrome P450 2D6 (AID 891); also: potency is read from the fitted curve at half-maximal effect; nearly all actives have a fitted effect of over 60% in size
Procedure, shortened: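 Luminescent read-out of luciferin formed by 5 nM human CYP2D6 demethylating 30 uM Luciferin-ME EGE (Km level) over 60 min at room temperature after NADPH regeneration addition. Data normalized to full inhibition by 1.43 uM quinidine.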

[20] = target: Cytochrome P450 2C19 (Homo sapiens) (UniProt P33261); assay: qHTS Assay for Inhibitors and Substrates of Cytochrome P450 2C19 (AID 899); also: potency is read from the fitted curve at half-maximal effect; nearly all actives have a fitted effect of over 60% in size
Procedure, shortened: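 Luminescence readout of luciferin formed from 10uM Luciferin-H EGE (KM level) by 5 nM CYP2C19 in 50mM KPO4. 60 min NADPH-driven reaction at 37C after 10 min compound preincubation; data scaled to 57uM ketoconazole inhibition.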

[21] = target: Tumor susceptibility gene 101 protein (Homo sapiens) (UniProt Q99816); assay: qHTS Assay for Iinhibitors of HIV-1 Budding by Blocking the Interaction of PTAP/TSG101: Hit Validation (AID 651600); also: % is scaled to controls: 0 for no effect and ±100 for the full control effect; nearly all actives have a fitted effect of over 70% in size
Procedure, shortened: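 Displacement of a FITC-labeled PTAP-motif peptide (50 nM) from the Tsg101 binding domain (10 uM) was monitored by fluorescence polarization after a 20 min room-temperature incubation.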

[22] = NFAT Signaling Pathway (AID 444; active = well fitted curve in either direction with a large enough effect, not every such curve was filed as active;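 also: carbachol stimulus at about its EC50 of 1 µM final; % is scaled to controls: 0 for no effect and ±100 for the full control effect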); conditions: Jurkat NFAT-bla M1, carbachol, beta-lactamase ratio, 5 h; at 7.69 µM (top of the series) unless noted
Procedure, shortened: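 Read-out: CCF4 FRET ratio (460 nm/530 nm) after 1 h RT dye loading, used for %activity and AC50 from titration series. Cells: Jurkat NFAT-β-lactamase/M1 line, treated with compound plus 1 uM carbachol for 5 h, 37 °C.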

Chain of Glucocorticoid receptor (Homo sapiens) (P04150 whole entry, looked up, the tested form may be a part): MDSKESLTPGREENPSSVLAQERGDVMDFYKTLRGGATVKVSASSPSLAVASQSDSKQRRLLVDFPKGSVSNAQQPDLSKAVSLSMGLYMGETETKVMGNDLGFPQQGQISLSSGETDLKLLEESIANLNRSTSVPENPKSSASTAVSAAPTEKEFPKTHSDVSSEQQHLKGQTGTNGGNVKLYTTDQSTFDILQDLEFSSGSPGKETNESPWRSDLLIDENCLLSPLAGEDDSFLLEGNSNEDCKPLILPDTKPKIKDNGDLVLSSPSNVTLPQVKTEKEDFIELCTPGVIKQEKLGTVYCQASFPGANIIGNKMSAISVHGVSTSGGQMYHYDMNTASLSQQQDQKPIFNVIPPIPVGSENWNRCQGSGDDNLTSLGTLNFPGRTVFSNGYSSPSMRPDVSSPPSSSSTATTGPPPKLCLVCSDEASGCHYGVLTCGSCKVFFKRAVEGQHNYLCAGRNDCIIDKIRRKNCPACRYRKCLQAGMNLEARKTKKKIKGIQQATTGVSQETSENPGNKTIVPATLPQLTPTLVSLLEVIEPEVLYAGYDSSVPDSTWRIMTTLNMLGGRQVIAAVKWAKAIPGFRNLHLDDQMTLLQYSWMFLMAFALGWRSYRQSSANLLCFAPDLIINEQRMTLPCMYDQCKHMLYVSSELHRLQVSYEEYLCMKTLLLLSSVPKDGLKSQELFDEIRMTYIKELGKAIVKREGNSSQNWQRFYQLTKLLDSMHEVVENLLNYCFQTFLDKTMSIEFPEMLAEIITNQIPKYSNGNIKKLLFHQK
Chain of Rap guanine nucleotide exchange factor 4 (Homo sapiens) (Q8WZA2 whole entry, looked up): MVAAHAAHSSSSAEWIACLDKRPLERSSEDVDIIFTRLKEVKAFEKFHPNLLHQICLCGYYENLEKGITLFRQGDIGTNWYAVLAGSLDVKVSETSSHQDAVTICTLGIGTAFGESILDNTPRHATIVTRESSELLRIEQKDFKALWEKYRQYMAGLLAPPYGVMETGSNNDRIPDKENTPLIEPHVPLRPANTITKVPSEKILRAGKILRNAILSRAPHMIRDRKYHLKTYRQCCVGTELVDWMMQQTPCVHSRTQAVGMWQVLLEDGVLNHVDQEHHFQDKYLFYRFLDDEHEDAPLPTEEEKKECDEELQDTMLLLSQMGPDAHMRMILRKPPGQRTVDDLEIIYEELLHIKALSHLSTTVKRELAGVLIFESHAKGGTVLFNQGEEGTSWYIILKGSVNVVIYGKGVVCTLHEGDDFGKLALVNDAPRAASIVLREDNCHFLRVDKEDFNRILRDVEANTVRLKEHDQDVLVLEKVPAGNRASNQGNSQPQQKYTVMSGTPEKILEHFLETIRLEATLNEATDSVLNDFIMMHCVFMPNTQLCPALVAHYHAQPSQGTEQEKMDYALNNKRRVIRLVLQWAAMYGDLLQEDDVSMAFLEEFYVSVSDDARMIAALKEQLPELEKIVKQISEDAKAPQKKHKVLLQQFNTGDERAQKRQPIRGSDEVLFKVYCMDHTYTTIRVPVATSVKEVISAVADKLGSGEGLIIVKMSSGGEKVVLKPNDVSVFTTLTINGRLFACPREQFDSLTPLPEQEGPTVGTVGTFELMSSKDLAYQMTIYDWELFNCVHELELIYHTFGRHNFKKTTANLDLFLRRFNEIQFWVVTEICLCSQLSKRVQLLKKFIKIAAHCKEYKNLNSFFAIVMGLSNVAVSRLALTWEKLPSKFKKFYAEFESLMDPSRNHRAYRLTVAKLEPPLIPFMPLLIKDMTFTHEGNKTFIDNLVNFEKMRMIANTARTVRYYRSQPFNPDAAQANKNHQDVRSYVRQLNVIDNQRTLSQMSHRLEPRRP
Chain of Rap guanine nucleotide exchange factor 3 (Homo sapiens) (O95398 whole entry, looked up): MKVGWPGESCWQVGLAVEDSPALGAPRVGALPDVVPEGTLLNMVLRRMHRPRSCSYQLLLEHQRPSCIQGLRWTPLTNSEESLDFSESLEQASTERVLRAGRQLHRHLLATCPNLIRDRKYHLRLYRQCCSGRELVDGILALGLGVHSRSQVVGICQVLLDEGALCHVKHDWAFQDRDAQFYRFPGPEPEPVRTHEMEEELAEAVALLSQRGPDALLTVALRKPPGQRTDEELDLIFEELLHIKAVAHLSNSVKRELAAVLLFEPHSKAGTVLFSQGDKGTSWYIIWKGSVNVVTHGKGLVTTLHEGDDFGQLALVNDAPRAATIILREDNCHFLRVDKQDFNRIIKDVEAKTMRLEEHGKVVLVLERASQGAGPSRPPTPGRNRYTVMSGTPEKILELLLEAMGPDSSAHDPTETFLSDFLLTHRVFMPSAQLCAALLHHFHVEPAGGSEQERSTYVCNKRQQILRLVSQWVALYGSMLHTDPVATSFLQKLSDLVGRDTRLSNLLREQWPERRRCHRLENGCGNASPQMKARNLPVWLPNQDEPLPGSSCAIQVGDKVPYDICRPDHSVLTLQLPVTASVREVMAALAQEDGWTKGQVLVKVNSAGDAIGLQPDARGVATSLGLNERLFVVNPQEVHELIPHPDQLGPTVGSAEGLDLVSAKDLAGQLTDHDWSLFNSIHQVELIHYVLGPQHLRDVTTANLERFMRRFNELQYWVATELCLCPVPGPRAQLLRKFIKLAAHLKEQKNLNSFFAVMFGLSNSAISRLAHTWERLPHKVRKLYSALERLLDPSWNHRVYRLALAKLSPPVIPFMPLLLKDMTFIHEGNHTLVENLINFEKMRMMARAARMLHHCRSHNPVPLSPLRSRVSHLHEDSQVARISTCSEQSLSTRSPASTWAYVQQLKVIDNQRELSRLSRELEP
Chain of Lysosomal acid glucosylceramidase (Homo sapiens) (P04062 whole entry, looked up): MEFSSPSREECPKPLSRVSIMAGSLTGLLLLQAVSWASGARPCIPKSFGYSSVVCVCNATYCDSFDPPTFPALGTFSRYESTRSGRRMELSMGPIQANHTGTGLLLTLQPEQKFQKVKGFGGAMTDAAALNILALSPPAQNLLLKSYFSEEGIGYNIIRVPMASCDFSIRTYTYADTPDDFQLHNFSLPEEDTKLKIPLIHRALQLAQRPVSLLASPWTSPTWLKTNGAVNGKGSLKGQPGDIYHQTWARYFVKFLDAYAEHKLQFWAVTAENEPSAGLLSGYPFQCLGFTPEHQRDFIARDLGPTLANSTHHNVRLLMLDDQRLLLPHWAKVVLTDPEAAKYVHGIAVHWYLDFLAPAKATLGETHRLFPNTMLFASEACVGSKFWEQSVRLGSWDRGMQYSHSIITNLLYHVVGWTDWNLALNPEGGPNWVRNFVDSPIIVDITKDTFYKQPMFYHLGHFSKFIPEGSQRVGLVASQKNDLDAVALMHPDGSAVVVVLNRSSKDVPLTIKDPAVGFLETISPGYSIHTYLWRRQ
Chain of Cytochrome P450 1A2 (Homo sapiens) (P05177 whole entry, looked up): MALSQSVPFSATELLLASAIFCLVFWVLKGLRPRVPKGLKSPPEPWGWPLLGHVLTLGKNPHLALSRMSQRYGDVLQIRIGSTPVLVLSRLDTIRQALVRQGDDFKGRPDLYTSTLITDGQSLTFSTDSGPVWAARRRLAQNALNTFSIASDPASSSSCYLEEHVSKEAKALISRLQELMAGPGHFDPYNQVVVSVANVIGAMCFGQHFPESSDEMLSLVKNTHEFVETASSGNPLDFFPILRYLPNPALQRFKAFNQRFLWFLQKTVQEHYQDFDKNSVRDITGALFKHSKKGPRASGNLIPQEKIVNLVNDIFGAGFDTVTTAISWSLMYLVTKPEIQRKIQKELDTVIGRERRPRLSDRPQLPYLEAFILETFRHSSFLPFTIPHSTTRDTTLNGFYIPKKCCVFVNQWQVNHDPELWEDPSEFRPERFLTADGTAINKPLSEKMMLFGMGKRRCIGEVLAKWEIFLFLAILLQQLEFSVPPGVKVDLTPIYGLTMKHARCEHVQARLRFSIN
Chain of Cytochrome P450 2C19 (Homo sapiens) (P33261 whole entry, looked up): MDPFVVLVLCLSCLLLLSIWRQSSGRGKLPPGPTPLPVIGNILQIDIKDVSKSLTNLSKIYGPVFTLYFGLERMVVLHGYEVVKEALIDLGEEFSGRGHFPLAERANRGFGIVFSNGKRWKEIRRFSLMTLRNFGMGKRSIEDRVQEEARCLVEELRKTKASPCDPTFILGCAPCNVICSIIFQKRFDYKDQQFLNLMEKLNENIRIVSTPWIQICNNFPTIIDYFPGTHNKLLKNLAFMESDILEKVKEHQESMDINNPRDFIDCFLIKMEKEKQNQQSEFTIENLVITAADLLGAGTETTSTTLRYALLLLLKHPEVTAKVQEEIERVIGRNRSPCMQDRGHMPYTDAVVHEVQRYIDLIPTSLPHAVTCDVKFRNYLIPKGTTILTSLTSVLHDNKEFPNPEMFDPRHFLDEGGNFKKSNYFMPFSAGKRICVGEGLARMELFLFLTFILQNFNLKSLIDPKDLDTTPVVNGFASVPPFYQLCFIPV
Chain of 3',5'-cyclic-AMP phosphodiesterase 4B (Homo sapiens) (Q07343 whole entry, looked up): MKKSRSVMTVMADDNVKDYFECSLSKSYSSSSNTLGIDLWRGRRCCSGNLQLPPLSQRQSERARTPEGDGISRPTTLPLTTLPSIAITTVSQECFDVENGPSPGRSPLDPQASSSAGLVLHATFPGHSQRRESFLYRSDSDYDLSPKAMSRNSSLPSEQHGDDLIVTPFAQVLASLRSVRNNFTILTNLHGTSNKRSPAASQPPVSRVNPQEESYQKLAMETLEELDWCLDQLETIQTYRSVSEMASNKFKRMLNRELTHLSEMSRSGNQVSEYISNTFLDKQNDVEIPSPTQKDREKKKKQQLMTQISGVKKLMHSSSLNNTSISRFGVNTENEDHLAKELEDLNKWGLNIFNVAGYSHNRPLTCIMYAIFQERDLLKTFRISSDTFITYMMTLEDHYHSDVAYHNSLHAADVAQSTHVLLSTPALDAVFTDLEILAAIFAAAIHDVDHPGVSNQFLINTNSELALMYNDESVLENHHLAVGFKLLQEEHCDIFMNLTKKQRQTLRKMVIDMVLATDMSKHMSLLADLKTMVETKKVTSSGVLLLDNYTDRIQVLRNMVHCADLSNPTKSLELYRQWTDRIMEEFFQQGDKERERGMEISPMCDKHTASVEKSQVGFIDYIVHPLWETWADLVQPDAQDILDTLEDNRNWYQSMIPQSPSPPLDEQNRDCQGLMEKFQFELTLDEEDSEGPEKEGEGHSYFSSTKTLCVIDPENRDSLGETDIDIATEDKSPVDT

COc1ccc(Cl)cc1-n1c(=S)sc2c(=O)[nH]c(SCC(=O)NCCC(C)C)nc21
inactive: Potency [2] | Potency [3] | Potency [4] | Potency [5] | Potency [6]
active: Potency [1] 15.1 µM

CC[C@]12c3[nH]c4cc(-c5ccco5)ccc4c3CCN1C(=O)[C@@H](CC(=O)NCCCOC)C[C@@H]2C(=O)N1CCN(C(=O)C2CC2)CC1
inactive: Potency [1] | Potency [2] | activation [3] 9.39% [at 17.1 µM, percent relative to cAMP agonist control] | Potency [4] | activity change, negative = inhibition [5] -21.4% [at 30.8 µM] | activation [6] -1.13% [at 30.8 µM]

O=C(C1=C(O)C(=O)N(c2nc3ccc(Cl)cc3s2)C1c1ccco1)c1ccco1 (centres undefined)
active: Potency [1] 16.9 µM
inactive: Potency [2] | Potency [3] | Potency [4] | Potency [5] | Potency [6]

CCCc1nc2ccccc2c(=O)n1/N=C/c1ccc(O)c(O)c1
inactive: outcome [7] | outcome [8] | outcome [9] | outcome [10] | Potency [1] | Potency [2] | Potency [3] | Potency [4] | Potency [5] | Potency [6]

CC(C)=CCC1=C(OCC(=O)O)C(=O)c2ccccc2C1=O
inactive: Potency [11] > 11.4 µM | activity change, negative = inhibition [12] 18.8% | outcome [14] | Potency [15] > 46 µM | Potency [16] > 9.22 µM | activity change, negative = inhibition [17] 15.2% [at 11.4 µM] | Potency [18] | Potency [2] | Potency [3] | Potency [4] | Potency [5]
active: Potency [13] 0.501 µM | Potency [19] 3.16 µM | Potency [20] 1.26 µM | Potency [1] 84.9 µM

N#CC(C(=O)NCc1ccccc1)c1nc2ccccc2nc1N1CCCC1 (centres undefined)
active: Potency [2] 100 µM | Potency [3] 89.1 µM | Potency [4] 75.7 µM
inactive: Potency [21] | Potency [1] | Potency [5] | Potency [6]

COCCn1c(N)c(C(=O)NCC2CCCO2)c2nc3ccccc3nc21 (centres undefined)
inactive: activity change, negative = inhibition [12] -8.13% [at 17.2 µM] | activity change, negative = inhibition [22] 8.7% [at 17.2 µM] | outcome [14] | Potency [15] > 20.6 µM | Potency [1] | Potency [2] | Potency [3] | Potency [4] | Potency [5]
